Shown are actives, neighbours in structure and some others; about 3% of the full set was active somewhere.
DRD3 antagonist: qHTS of D3 Dopamine Receptor Antagonist: qHTS; D(3) dopamine receptor (Homo sapiens), P35462; D3R cells, DiscoveRx beta-arrestin luminescence, antagonist mode; active compounds read low; max response, negative = inhibition, %; actives 2.5% (n = 360,000); AID 652054, 2013; in the data active = max response below about -50%; inconclusive = no clear call, values can overlap the other calls
Target sequence (P35462 whole entry, looked up): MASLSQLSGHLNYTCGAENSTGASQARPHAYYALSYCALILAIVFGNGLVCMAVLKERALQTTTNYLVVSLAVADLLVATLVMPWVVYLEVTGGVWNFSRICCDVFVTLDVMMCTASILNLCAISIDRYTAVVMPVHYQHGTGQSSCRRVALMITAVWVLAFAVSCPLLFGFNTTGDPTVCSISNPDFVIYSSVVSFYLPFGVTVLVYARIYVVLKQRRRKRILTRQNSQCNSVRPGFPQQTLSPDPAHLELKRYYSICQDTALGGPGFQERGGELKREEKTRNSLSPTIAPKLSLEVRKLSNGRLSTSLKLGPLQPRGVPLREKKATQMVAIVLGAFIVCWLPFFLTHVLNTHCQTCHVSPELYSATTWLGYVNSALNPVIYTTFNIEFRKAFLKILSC
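Cells plated overnight at 1500 cells/well, then exposed to library compounds with dopamine controls for 90 minutes at 37 degrees C. DiscoveRx reagent added for 30–60 minutes at room temperature; luminescence read, quantitative HTS format.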
DRD3 agonist: qHTS of D3 Dopamine Receptor Agonist: qHTS; actives 0.58% (n = 410,000); max activation, %; D(3) dopamine receptor (Homo sapiens), P35462; D3R DiscoveRx beta-arrestin cells, luminescence, 90 min; AID 652048, 2013; in the data active = max activation above about 30%
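Agonist-mode cell screen: cells plated at 1500/well and incubated overnight at 37 °C, then exposed to library compounds for 90 min at 37 °C. Detection reagent was added for 30–60 min at room temperature, and luminescence was read.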
Nrf2 ARE act: qHTS of Nrf2 Activators; AREc32 ARE-luciferase reporter (MCF7-derived line), luminescence, 24 h; actives 0.31% (n = 410,000); Potency, µM (series often up to 46.1 µM), hits mostly activators; AID 624171, 2012; note: nearly all actives have a fitted effect of over 65% in size
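Luciferase luminescence (Steady-Glo, 30 min at room temperature) served as the read-out of ARE activation in AREc32 cells treated with compounds for 24 hr at 37 deg C.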
Glioma ERSR ind: qHTS for Inducers of the Endoplasmic Reticulum Stress Response (ERSR) in Human Glioma: qHTS; U87-MG GRP78 promoter luciferase reporter, 16 h; Potency, µM, usual class: activators; actives 0.02% (n = 420,000); AID 602332, 2012; note: series mostly up to about 76 µM; nearly all actives have a fitted effect of over 35% in size
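ERSR induction read as luciferase luminescence (Bright-Glo, 10 min at room temperature) in stably transfected human U87-MG glioma cells exposed to compounds for 16 h, using GRP78 as sensor.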
Hits are given with their value; 0 = inactive; ? = inconclusive; - = not tested or not shown; [ ] = remark or other dose. Unless noted, calls come from the whole dose curve; as a rule, active = well fitted curve in the direction sought with a large enough effect; inconclusive = small, poorly fitted or top-dose-only effect, or another doubt; inactive = no such curve, though single readings can be large; an effect the other way counts as inactive or inconclusive.

SMILES	DRD3 antagonist	DRD3 agonist	Nrf2 ARE act	Glioma ERSR ind
O=C(N/N=C/c1ccc(O)cc1O)C(=O)N/N=C/c1ccc(O)cc1O	0	39.5	0	0
COc1cccc(-n2nc(C(N)=O)c(O)cc2=O)c1	0	0	0	0
O=C(CN1C(=O)S/C(=C\c2cccc(Cl)c2)C1=O)NC1C=CS(=O)(=O)C1 (configuration not stated)	0	0	0	0
CN(C)/[N+]([O-])=N\Oc1cc(OC(=O)c2ccc(N)cc2)c([N+](=O)[O-])cc1[N+](=O)[O-]	-	-	-	0
CN(C)CCCOc1cccc(Cl)c1	?	0	0	0
c1ccc(COc2cccc(CN3CCc4ccccc4C3)c2)cc1	-87	0	0	0
C[C@H](CO)N1C[C@H](C)[C@H](CN(C)Cc2ccccc2)Oc2c(NC(=O)Nc3ccc(F)cc3)cccc2C1=O	?	0	0	0
Cc1cc(C)cc(C(=O)NCCc2sc(-c3ccc(F)cc3)nc2C)c1	-	0	0	0
CCCCC(=O)Nc1ccc2c(c1)nc(CCN1CCN(c3ccccn3)CC1)n2C	0	44	0	0
S=C(Nc1ccc(Cl)cc1)NC1CC2CCC(C1)N2Cc1ccccc1 (configuration not stated)	-76	0	0	0
O=S1(=O)[C@H]2C[C@H](CO)O[C@@]2(CO)CN1Cc1ccc(-c2cccc(Cl)c2)cc1	0	0	0	0
Cc1cccc(OCCNc2cc(N3CCN(CCO)CC3)ccc2[N+](=O)[O-])c1	-57.7	0	0	0
COc1ccc(OC)c(C2C=C(C34CC5CC(CC(C5)C3)C4)NC(=S)N2)c1 (configuration not stated)	?	0	0	0
COC1=C(C(=O)O)N2C(=O)[C@@H](NC(=O)[C@H](N)C3=CCC=CC3)[C@H]2SC1	-	0	-	-
COc1cc(=O)n2c(c1C(=O)NCc1ccco1)CCN(Cc1ccc3ccccc3c1)CC2	-	-	-	0
COc1ccc(F)cc1C(=O)C1CCCN(Cc2cnc(N3CCCC3)s2)C1 (configuration not stated)	-59.2	0	0	0
O=S(=O)(NCCCCNS(=O)(=O)c1cccc2cccnc12)c1cccc2cccnc12	-	-	-	0
CCOC(=O)c1ccccc1NC(=O)c1sc2ncn(Cc3cccc(F)c3)c(=O)c2c1C	-	0	0	0
Cc1ccccc1NC(=O)CCC(=O)N/N=C/c1cc([N+](=O)[O-])ccc1O	-58	0	0	0
CCOC(=O)c1c(-c2ccc(C)o2)csc1NC(=O)CN1CCN(CC)CC1	-105.7	0	0	0
COc1ccc(C(=O)Nc2ccccc2C(=O)NC(C(=O)NCc2ccco2)C(C)C)cc1 (configuration not stated)	-61	0	0	0
COc1ccccc1NC(=S)NNC(=O)c1ccc(O)cc1	-83	0	0	0
c1ccc(CCNCCCOc2cccc3ccccc23)cc1	-67.1	0	0	0
CCn1nnnc1SCC(=O)NNC(=O)C1CCCCC1	-80	0	0	0
CCC(CO)Oc1cc(NCc2ccncc2)c2ncn(C(C)C)c2c1 (configuration not stated)	0	56	0	0
SMILES	DRD3 antagonist	DRD3 agonist	Nrf2 ARE act	Glioma ERSR ind
Cc1cccc(CN2C[C@H](Sc3ccccn3)C[C@H]2C(=O)Nc2ccc3sc(C)nc3c2)c1	-	-	-	0
O=C1CC[C@@H](C(=O)N[C@H]2C[C@@H]2c2ccccc2)N1	-	0	-	-
CC(=O)Nc1ccc(C(=O)Nc2nc(-c3ccccn3)cs2)cc1	-56.2	0	0	0
COc1cccc(C(=O)NC2CC3CCCC(C2)N3CC(=O)Nc2ccccc2C(F)(F)F)c1 (configuration not stated)	0	0	0	0
CCOc1ccccc1OCCN1CCC(Cc2ccccc2)CC1	-99	0	0	0
C[C@H](CO)N1C[C@H](C)[C@@H](CN(C)CC2CC2)Oc2c(NC(=O)C3CC3)cccc2C1=O	0	33.2	0	0
CO[C@H]1C=CO[C@@]2(C)Oc3c(C)c(O)c4c(O)c(cc(O)c4c3C2=O)NC(=O)/C(C)=C\C=C/[C@H](C)[C@H](O)[C@@H](C)[C@@H](O)[C@@H](C)[C@H](OC(C)=O)[C@@H]1C	-	0	-	-
O=C(CSc1nc2ccccc2s1)N/N=C/c1cc([N+](=O)[O-])ccc1O	-61	0	0	0
C(=Nc1cnc2ccccc2c1)c1ccncc1	-	-	-	0
Cn1c(-c2ccc(F)cc2)cnc1NCc1ccc(F)cc1	?	0	0	0
COc1ccccc1NC(=S)NC1CCCCCCCCCCC1	-79	0	0	0
COc1ccc(CNC/C=C/c2ccccc2)cc1	-80	0	0	0
COc1cccc(OC)c1OCCCCN1CCC(Cc2ccccc2)CC1	-75	0	0	0
Cc1ccc2c(c1)CN(C(=O)CC(c1ccccc1)c1ccco1)CC(C)O2 (configuration not stated)	-	-	-	0
COC(=O)c1cc2ccccn2c2c(C(=O)OC)c(C(=O)OC)cc1-2	0	0	0	0
CCCn1nc([N+](=O)[O-])c(C(C#N)c2nc3ccccc3o2)c(Cl)c1=O (configuration not stated)	-61	0	0	0
COc1ccc([C@@H]2COc3c(ccc4c3C=CC(C)(C)O4)C2)c(OC)c1	0	33.1	0	0
CC(=O)CCc1ccc(OCCCCN2CCC(Cc3ccccc3)CC2)cc1	?	0	0	0
CCCCn1nnnc1C(c1cc2ccccc2o1)N1CCN(C/C=C/c2ccccc2)CC1 (configuration not stated)	-72	0	0	0
CCOc1ccc(/C(O)=C2/C(=O)C(=O)N(c3ncccn3)C2c2ccc(C)cc2)cc1 (configuration not stated)	0	31	0	0
CN(C(=O)CSc1nncn1-c1ccccc1)C1CCS(=O)(=O)C1 (configuration not stated)	-54	0	0	0
CC[C@H](C)[C@H](NC(=O)[C@@H](NC(=O)CNC(=O)[C@@H](N)CC(C)C)[C@@H](C)O)C(=O)N1CCC[C@H]1C(=O)NCC(=O)O	-	-	-	0
O=C(/C=C/c1ccccc1[N+](=O)[O-])N1CCc2ccccc2C1	0	0	8.9µM	0
COc1ccccc1-c1ccc(C(=O)NCCN2CCOCC2)c(N2CCN(c3ccccc3F)CC2)n1	-	-	-	0
Cc1cccc(N(CC(=O)NC2CCCC2)C(=O)CCC(=O)Nc2cc(C)on2)c1	0	32	0	0
SMILES	DRD3 antagonist	DRD3 agonist	Nrf2 ARE act	Glioma ERSR ind
C[N+]1(CC(=O)c2ccc(Oc3ccccc3)cc2)CCOCC1	-	-	-	0
CCOc1ccc(C(=O)NCc2ccncc2)cc1OCC	?	0	0	0
CCOC(=O)C1CCCN(Cc2nc(N)nc(Nc3ccccc3)n2)C1 (configuration not stated)	-60	0	0	0
CC[C@H](CC[C@@H](C)[C@H]1CC[C@H]2[C@@H]3CC=C4C[C@@H](O)CC[C@]4(C)[C@H]3CC[C@]12C)C(C)C	-	0	-	-
CC(=O)Nc1ccccc1-c1nc(CNC(=O)c2cc(C)ccc2C)c(C)o1	-	-	-	0
Cc1ccc(CN(C(=O)COc2ccccc2[N+](=O)[O-])c2ccccn2)o1	-	38	0	0
O=C(N=Nc1c(O)[nH]c2ccc(Br)cc12)c1ccco1	0	0	5.01µM	0
CC(=O)C1CCC2C3CC(C)=C4CC(O)CCC4(C)C3CCC12C (configuration not stated)	0	65	0	0
Cc1ccc2oc(-c3ccc(C)c(NC(=O)COc4ccc(Cl)cc4)c3)nc2c1	-	-	-	0
COc1cccc(CN2CCc3[nH]c(=S)[nH]c(=O)c3C2)c1	0	0	0	0
O=C(CCCN1CCC(c2ccccc2)C1)c1ccc2c(c1)OCCO2 (configuration not stated)	-82	0	0	0
COCCNC(=O)c1ccc(CN2CCc3ccccc3C2)cc1	?	0	0	0

Screens (PubChem BioAssay)
